# Source: PubChem BioAssay
# Rows were chosen to be rich in hits. Some 2.8% of all compounds tested hit in one or more screens of this group.
# JMJD2C inh = inhibitors of human GASC-1 (JMJD2C) demethylase; inhibition, % at 2.35 µM; actives 0.069% (n = 330,000); GST-JMJD2C(1-420) H3K9me3 demethylation, DELFIA europium; AID 2099;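 active = more than half of a compound's replicate wells show inhibition beyond 50%, single wells judged on their own value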;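 note: signal counts dimethyl H3K9 product captured on neutravidin plate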
# NR1D1 modulator = Rev-erb alpha (human) modulation. Rev-erbα–FITC-DNA binding, fluorescence polarization, 90 min. activity, % at 10 µM. actives 0.79% (n = 370,000). AID 1259318;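 active = activity above about 14%, limit read from the data; passing the limit was not always enough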
# PP1 counter = counter-screen for PP5 inhibitors: inhibitors of human PP1-alpha; actives 0.9% (n = 320,000); purified PP1alpha, OMFP fluorescence; inhibition, % at 6.7 µM; P62136;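 active = inhibition above the mean inhibition of all tested compounds plus 3 SD, computed separately for each screening campaign, cut at about 15% in these data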
# KLK7 zymogen act = proKLK7 (human) activation, primary screen | actives 0.9% (n = 370,000) | AID 652039 | P49862 | activation, % at 7 µM | purified proKLK7, EDANS-DABCYL substrate fluorescence; 100% is mature enzyme control, 0% vehicle;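 active = activation above the mean of all tested compounds plus 3 SD, computed per campaign excluding outliers beyond control limits, cut at about 13% in these data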
# PG9 binder = small molecules binding HIV-1 gp120 antibody PG9 | TR-FRET gp120-PG9 antibody binding | inhibition, % at 6.7 µM | actives 0.43% (n = 360,000) | AID 624416; in the data active = inhibition above about 8.5%
# PP5 primary = inhibitors of human protein phosphatase 5 (PP5); purified PP5c, OMFP substrate fluorescence; actives 0.18% (n = 320,000); AID 1987; P53041; inhibition, % at 6.7 µM;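 active = inhibition above the campaign's mean inhibition across all tested compounds plus 3 SD, cut at about 9.5% in these data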
# Target sequence (P53041 whole entry, looked up): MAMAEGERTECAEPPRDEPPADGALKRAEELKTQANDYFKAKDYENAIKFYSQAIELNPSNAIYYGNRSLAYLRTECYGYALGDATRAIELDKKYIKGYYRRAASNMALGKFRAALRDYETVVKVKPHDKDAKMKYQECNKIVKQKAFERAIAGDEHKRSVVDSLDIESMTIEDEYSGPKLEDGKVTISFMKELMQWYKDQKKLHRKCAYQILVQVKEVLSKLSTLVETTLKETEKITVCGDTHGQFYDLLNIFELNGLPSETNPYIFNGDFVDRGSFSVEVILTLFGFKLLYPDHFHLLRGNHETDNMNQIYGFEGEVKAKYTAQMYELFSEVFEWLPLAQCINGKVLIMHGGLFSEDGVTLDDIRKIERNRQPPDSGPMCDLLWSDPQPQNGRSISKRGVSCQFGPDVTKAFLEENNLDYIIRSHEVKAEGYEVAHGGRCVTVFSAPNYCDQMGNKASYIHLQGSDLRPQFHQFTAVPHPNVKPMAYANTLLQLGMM
# proKLK7 act conf = proKLK7 activation, confirmation; actives 68% (n = 3,200); purified proKLK7, EDANS-DABCYL substrate fluorescence; scaled: vehicle 0, mature enzyme 100; AID 686949; activation, % at 7 µM; shares compounds with KLK7 zymogen act;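 active = activation, as change over the incubation, above the mean of all tested compounds plus 3 SD, cut at about 13% in these data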
# EDANS-DABCYL int = counter-screen for kallikrein-7 activators: EDANS-DABCYL optical interference; EDANS-DABCYL substrate fluorescence interference, no enzyme, 4 h; solvent 0%, active enzyme control 100%; actives 80% (n = 3,200); activation, % at 7 µM; shares compounds with KLK7 zymogen act;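 active = activation above the all-compound mean plus 3 SD, ignoring values outside control-based bounds, cut at about 4.8% in these data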;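 note: value is the 4 h activation minus the activation read at time zero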
# Hits are given with their value; - = inactive; . = no result given.
SMILES,JMJD2C inh,NR1D1 modulator,PP1 counter,KLK7 zymogen act,PG9 binder,PP5 primary,proKLK7 act conf,EDANS-DABCYL int
CN(C)c1ccc(C2Nc3ccccc3C(=O)N2NS(C)(=O)=O)cc1 (centres undefined),-,-,.,22,-,.,-,5.9
Nc1[nH]c(C(=O)c2ccccc2)c(-c2ccc(F)cc2)c1C(=O)c1c[nH]c2ccccc12,.,-,.,-,-,.,.,.
Cc1c2c(n3c(nc4ccccc43)c1C#N)N(CCN(C)C)CC2,-,-,-,114,-,-,-,-
CONC(=O)c1ccc(-c2cccc3nccn23)cc1,.,-,.,13,-,.,-,12
O=C1Nc2ccc(S(=O)(=O)N(CCO)CCO)c3cccc1c23,-,-,.,45,-,.,42,50
O=C1N/C(=C/c2ccc(N3CCOCC3)o2)C(=O)N1c1ccccc1,-,-,-,20,-,-,-,10
CNc1cncc(-c2cccc(NS(C)(=O)=O)c2)n1,.,-,.,130,-,.,45,57
CN(C)S(=O)(=O)N1C(=O)c2ccccc2C1=O,-,-,-,-,-,-,.,.
NC(=S)NNc1ccnc2cc(Cl)ccc12,-,-,-,16,-,-,20,21
CNc1cncc(-c2cccc(C(C)=O)c2)n1,.,-,.,-,-,.,.,.
CCCN1C(=O)c2ccccc2NC1c1ccc(OC)cc1O (centres undefined),-,-,-,19,-,-,15,16
O=C1Nc2ccc(S(=O)(=O)NCc3ccco3)c3cccc1c23,-,-,-,28,-,-,40,37
COc1cc2c(cc1NC(=O)CSc1nnc(-c3ccccc3C)n1Cc1ccco1)oc1ccccc12,.,-,.,-,.,.,.,.
CC(C)C(NS(=O)(=O)c1ccc2c3c(cccc13)C(=O)N2)C(=O)O (centres undefined),-,-,-,25,-,-,23,33
COc1cc2oc(=O)cc(-c3ccc(-c4ccc(C)cc4)cc3)c2c(OC)c1OC,.,-,.,-,-,.,.,.
COC(=O)[C@]12C[C@H](CC(=O)N3CCCC3)C(=O)N(Cc3ccccc3)C1=C[C@H](C(C)C)O[C@@H]2C1CC1,.,-,.,-,-,.,.,.
CC(C)(C)OC(=O)NCc1cc2c(cc1/C=C/S(=O)(=O)NCc1ccc(F)cc1)OCO2,.,-,.,-,.,.,.,.
c1ccc(-c2cnc(-c3cccnc3)o2)cc1,-,-,-,-,-,-,.,.
CCCCS(=O)(=O)NCC1CCN(C(=O)C(=O)c2cc3ccccc3o2)CC1,.,-,.,-,-,.,.,.
CC(=O)c1cc(-c2ccccc2)n(CC(=O)NCc2ccccc2Cl)c1C,.,-,.,-,.,.,.,.
COc1cc2c(cc1OC)CN(CC(=O)Nc1cccc([N+](=O)[O-])c1)CC2,-,-,-,28,-,-,-,-
Cn1c(=S)[nH]c2ccccc21,-,-,-,-,-,-,.,.
CC(C)CN1C(=O)[C@]2(CC(=O)N(C)C2c2ccccc2)c2cc(-n3cc(CO)nn3)ccc21 (some centres undefined),.,-,.,-,.,.,.,.
CCC(=O)Nc1ccc(Cl)cc1C(=O)c1ccc[nH]1,.,-,.,.,.,.,.,.
COc1ccc(C2C(C#N)=C(C)NC3=C2C(=O)CC(C)(C)C3)cc1 (centres undefined),-,-,-,21,-,-,61,66
SMILES,JMJD2C inh,NR1D1 modulator,PP1 counter,KLK7 zymogen act,PG9 binder,PP5 primary,proKLK7 act conf,EDANS-DABCYL int
COC(=O)[C@]12C[C@H](CC(=O)N3CCC(c4ccccc4)CC3)C(=O)N(CCc3ccc(OC)c(OC)c3)C1=C[C@H](COCc1ccccc1)O[C@@H]2C,.,-,.,-,.,.,.,.
COc1ccc(CNC(=O)COC(=O)c2cc(-c3cccs3)nc3ccccc23)cc1OC,-,-,-,15,-,-,-,-
CCOC(=O)c1cc(OC(C)=O)c2ccc(OC)c(OC)c2c1,.,-,.,14,-,.,-,-
COc1cccc(-c2cc(C(=O)Nc3cc(C)n(Cc4ccc(Cl)cc4)n3)no2)c1,-,-,-,-,-,-,.,.
CCC(C)Nc1cc(C)c(C#N)c2nc3ccccc3n12 (centres undefined),-,-,-,26,-,-,-,-
Nc1ccc(-c2nc3c(Cl)c(N)ccc3[nH]2)cc1,-,-,-,70,-,-,70,77
COC(=O)C1=C(C)NC(=S)NC1c1ccc(Br)cc1 (centres undefined),.,-,.,-,-,.,.,.
COc1cc2c(cc1OC)CN(CCC(=O)c1ccc(Br)cc1)CC2,-,-,-,14,-,-,-,7.8
COc1cccc2sc(Nc3nnc(-c4ccccc4Cl)o3)nc12,-,-,-,-,-,-,.,.
Cc1cc(C)cc(NC(=O)Cn2nnc(C(=O)NCc3ccc4c(c3)OCO4)c2N)c1,-,-,-,-,-,-,.,.
CCCCN(CC)CCCNC(=O)c1cc2cc3ccc(OC)cc3nc2o1,-,-,-,63,-,-,58,72
Cn1cc(/C=C/c2cc[n+](C)cc2)c2cc(F)ccc21,-,.,-,.,.,-,.,.
O=[n+]1cc(-c2cc3ccccc3o2)n([O-])c2c1CCCC2,-,-,-,15,-,-,-,18
Cc1cc(NCCCN(C)C)n2c(nc3ccccc32)c1C#N,-,-,-,72,-,-,72,69
CC(=O)Oc1c(-c2ccco2)oc2ccccc2c1=O,-,-,-,14,-,-,21,19
CCN(CC)Cc1c(O)ccc2c(=O)c(-c3ccccc3OC)coc12,-,-,-,85,-,-,51,74
O=C1c2ccccc2C(c2nnnn2Cc2ccccc2)N1Cc1ccc(F)cc1 (centres undefined),.,-,.,-,-,.,.,.
CN(CC(=O)Nc1cccc(F)c1)C(=O)c1ccc(-c2ccc(Cl)cc2)o1,-,-,-,-,-,-,.,.
O=C1C(C=Nc2ccccc2O)=C(O)c2ccccc21,-,-,-,-,-,-,.,.
O=C(NCc1ccccc1)N1CCN(Cc2nc3ccccc3c(=O)[nH]2)CC1,.,-,.,-,.,.,.,.
Cc1cccc(C(=O)N[C@H]2CC[C@@]34CCCN3C(=O)CCC[C@H]4[C@H]2C)c1,.,-,.,.,.,.,.,.
Cc1nc2ccc(-c3nc4ccc(N)cc4[nH]3)cc2[nH]1,-,-,-,37,-,-,69,66
CCn1c(SCC(=O)Nc2cccc(NC(=O)c3cccs3)c2)nnc1-c1ccncc1,-,.,-,.,.,-,.,.
